# Test results reported in PubChem BioAssay (Tox21).
# Results filed as inconclusive are left out. A number with no mark means an inactive call. The call rests on the fitted dose curve; in most records, active means well fitted cell-killing curve with a large enough effect in the repeat runs; inconclusive means weak or mixed curves, or effect the other way; inactive means no such curve, though single readings can be large or run the other way.
# Assay: qHTS assay for small molecule activators of the heat shock response signaling pathway - cell viability counter screen (AID 743209); further: nearly all actives have a fitted effect of over 50% in size
# Conditions: HSE-bla HeLa viability, CellTiter-Glo luminescence, 5 h; series mostly up to 62.6 µM; activity change, negative = cytotoxicity: at the top concentration
# From the text: U.S. Tox21 Program National Center for Advancing Translational Sciences [NCATS] NIH Chemical Genomics Center [NCGC] U.S. Environmental Protection Agency [EPA] National Institutes of Environmental Health Sciences [NIEHS] National Toxicology Program [NTP] U.S. Food and Drug Administration [FDA] Tox21 Assay Overview: Various chemicals, environmental and physiological stress conditions may lead to the activation of heat shock response/ unfolded protein response (HSR/UPR). There are three heat shock transcription factors (HSFs) (HSF-1, -2, and -4) mediating transcriptional regulation of the human HSR. To identify the compounds that activate HSR signaling, HSE-bla HeLa cell line (Invitrogen, Carlsbad, CA, USA) containing a beta-lactamase reporter gene under the control of the heat shock response elements was used to screen Tox21 10K compound library. The cytotoxicity of the Tox21 compound library against the HSE-bla HeLa cell line was tested in parallel by measuring the cell viability using CellTiter-Glo assay (Promega, Madison, WI) in the same wells.
# Tox21 Assay Protocol Summary: The CellSensor HSE-bla HeLa cells (Invitrogen, Carlsbad, CA, USA) were dispensed at 1500 cells/6uL/well into 1536-well black wall/clear bottom plates using a Multidrop combi (Thermo Fisher Scientific, Waltham, MA) dispenser. After the assay plates were incubated at 37 C and 5% CO2 overnight, 23 nL of compounds dissolved in DMSO, positive controls or DMSO only was transferred to the assay plate by a Pintool station (Kalypsys, San Diego, CA). The plates were incubated at 37 C for 5 h. After 1 uL of LiveBLAzerTM B/G FRET substrate was added using a Flying Reagent Dispenser (FRD, Beckman Coulter, Indianapolis, IN, USA), the plates were incubated at room temperature for 2.5 h, and fluorescence intensity was measured by an Envision plate reader (PerkinElmer, Shelton, CT). For cell viability readout that measures cytotoxicity, 3 ul/well of CellTiter-Glo reagent was added into the assay plates using a FRD. After 30 min incubation at room temperature, the luminescence intensity in the plates was measured using a ViewLux (PerkinElmer) plate reader.
# On the % scale 0 is the no-effect control and ±100 the full control effect.
row,SMILES,"activity change, negative = cytotoxicity"
1,NCCN1CCOCC1,1.22%
2,NS(=O)(=O)c1ccc(NC(=O)CCC(=O)O)cc1,1.76%
3,ClCCCl,-3.56%
4,CCCCC(CC)COCCO (stereo not given),-1.56%
5,Cc1cccc(C)c1OCC(C)N (stereo not given),9.69%
6,O=C1O[C@@H]2[C@@H](O)[C@H](O)O[C@@H]2[C@H]1O,-4.07%
7,O=S(=O)(O)c1cc(O)c2ccc(Nc3ccccc3)cc2c1,17.2%
8,Cc1[nH]cnc1-c1ccc(Cl)cc1,-8.34%
9,CC(C)NCC(O)COc1cccc2[nH]ccc12 (stereo not given),3.92%
10,C=COCCOCCOCCOC=C,1.23%
11,COCCOC(=O)C1=C(C)NC(C)=C(C(=O)OC(C)C)C1c1cccc([N+](=O)[O-])c1 (stereo not given),8.05%
12,CCOCCOC(=O)/C=C/c1ccc(OC)cc1,4.85%
13,COc1cc(NS(=O)(=O)c2ccc(N)cc2)nc(OC)n1,8.43%
14,c1ccc2c(c1)ccc1c3ccccc3ccc21,5.99%
15,CC(=O)/C=C/C1C(C)=CCC(C)C1(C)C (stereo not given),-18.4%
16,COc1cc(C(=S)N2CCOCC2)cc(OC)c1OC,-2.15%
17,CC(=O)c1ccc2c(c1)Cc1ccccc1-2,-12.3%
18,O=C1c2cccc3c2[C@H](CCC3)CN1[C@@H]1CN2CCC1CC2,2.51%
19,CCCC(=O)C(C)=O,-15.8%
20,On1nnc2ccccc21,-2.94%

row,SMILES,"activity change, negative = cytotoxicity"
1,Cc1cc(NC(=O)C2=C(O)c3ccccc3S(=O)(=O)N2C)no1,-0.466%
2,CCCCCCCCC(=O)Cl,-15.3% [at 81.1 µM]
3,NS(=O)(=O)c1cc2c(cc1Cl)CN(C1CCCCC1)C2=O,-10.1%
4,CC(C)CC(=O)O,2.4%
5,O=S(=O)(O)CCN1CCN(CCO)CC1,4.15%
6,FC(F)(F)c1ccccc1-n1ccnc1,1.18%
7,CC(=O)c1sc(C)nc1C,-11.6%
8,CN(C)C(=O)CNC(=O)Cc1ccccc1,-9.05%
9,O=C(CCNNC(=O)c1ccncc1)NCc1ccccc1,-13.5%
10,CCOC(=O)CC(=O)c1ccccc1,11.3%
11,Oc1cn2c(n1)Nc1ccc(Cl)c(Cl)c1C2,-20.5% [at 29.1 µM]
12,CC(C)OC(=O)CCCCC(=O)OC(C)C,29.8%
13,CCOC(=O)/C=C/c1ccccc1,-0.519%
14,C=CCCCCCCCCCCCC,-0.825%
15,Cc1ccccc1C(=O)Nc1ccc(C(=O)N2CCCC(N(C)C)c3ccccc32)cc1 (stereo not given),-18.7%
16,CCCCNc1ccc(C(=O)OCCN(C)C)cc1,-2.22%
17,Brc1ccc(-c2ccccc2)cc1,-4.4%
18,C=C1CC/C=C(\C)CC[C@@H]2[C@@H]1CC2(C)C,0.862%
19,CCCCCCCCCCCCCC,5.14%
20,O=S(=O)(O)c1ccc2cc(O)c(S(=O)(=O)O)cc2c1,-3.49%
